The values below come from PubChem BioAssay (Tox21).

Values joined by “and” are separate entries in the source; they are usually repeats but may differ in a detail not shown here. Equal values may be shown once. Records with an inconclusive call do not appear. More than one record can exist for a structure, and the calls need not agree. Active and inactive are the calls of the source. Unless noted, the call rests on the fitted dose curve; in most records, active means well fitted curve in the direction sought with a large enough effect in the repeat runs; inconclusive means weak or mixed curves; inactive means no such curve, though single readings can be large; an effect the other way counts as inactive or inconclusive.

Assay [1] in a line: A CellTox Green Cytotoxicity Assay to monitor cytotoxicity in HepG2 cells - 0 hour (AID 1224882). Further: nearly all actives have a fitted effect of over 35% in size. In short, it runs like this:
(§1)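 Nonlytic assay: viable cells exclude the dye, so fluorescence scales with cell death. HepG2 at 600 cells/well, compounds added after 5 h, signal read across 40 h.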

A short description of assay [2]: A CellTox Green Cytotoxicity Assay to monitor cytotoxicity in HepG2 cells - 32 hour (AID 1224883). Further: nearly all actives have a fitted effect of over 50% in size. Further: potency means the concentration at half of the fitted maximal effect. In short, it runs like this: as §1
Assay [3] in a line: A CellTox Green Cytotoxicity Assay to monitor cytotoxicity in HEK293 cells - 8 hour (AID 1224884). Further: nearly all actives have a fitted effect of over 35% in size. Further: potency means the concentration at half of the fitted maximal effect. In short, it runs like this: (§2)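 Seeding of HEK293 cells together with cytotoxicity dye preceded a 5 h incubation at 37 C/5% CO2. Test compounds in DMSO were then added and fluorescence monitored across 40 h.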
Assay [4] in a line: qHTS RealTime-Glo MT Cell Viability Assay in HepG2 cells - 16 hour (AID 1224885). Further: nearly all actives have a fitted effect of over 50% in size. Further: potency means the concentration at half of the fitted maximal effect. The method, boiled down: (§3)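 HepG2 cells (600/well) were dispensed with RealTime-Glo reagents, incubated 5 h at 37 °C, then treated with compounds in DMSO for up to 40 h. Nonlytic NanoLuc luminescence reflecting viable cells was read at each stated time point.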
Assay [5] is described as follows: qHTS RealTime-Glo MT Cell Viability Assay in HEK293 cells - 24 hour (AID 1224886). Further: nearly all actives have a fitted effect of over 50% in size. Further: potency means the concentration at half of the fitted maximal effect. The method, boiled down:
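HEK293 cells seeded with NanoLuc/prosubstrate reagent, rested 5 h at 37 C, then dosed and kept at 37 C up to 40 h. Nonlytic real-time luminescence from viable cells read at 0, 8, 16, 24, 32 and 40 h.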
(In general: Quantitative high-throughput screening tests each substance at several concentrations.)

Assay [6] in a line: qHTS RealTime-Glo MT Cell Viability Assay in HEK293 cells - 8 hour (AID 1224887). Further: nearly all actives have a fitted effect of over 50% in size. Further: potency means the concentration at half of the fitted maximal effect. The method, boiled down:
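Tox21 screen in HEK293 using RealTime-Glo MT chemistry, with cells and reagent co-dispensed. Luminescence proportional to viable cell number was captured at intervals during 40 h compound exposure at 37 C.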

Assay [7] in a line: A CellTox Green Cytotoxicity Assay to monitor cytotoxicity in HEK293 cells - 16 hour (AID 1224888). Further: nearly all actives have a fitted effect of over 35% in size. Further: potency means the concentration at half of the fitted maximal effect. The method, boiled down: as §2
A short description of assay [8]: A CellTox Green Cytotoxicity Assay to monitor cytotoxicity in HepG2 cells - 8 hour (AID 1224890). Further: nearly all actives have a fitted effect of over 45% in size. Further: potency means the concentration at half of the fitted maximal effect. In short, it runs like this:
as §1

Assay [9] can be described thus: qHTS assay to identify small molecule antagonists of the estrogen receptor alpha (ER-alpha) signaling pathway using the BG1 cell line in the presence of 0.1 nM 17-beta-estradiol - cell viability counter screen (AID 1259241). Further: nearly all actives have a fitted effect of over 40% in size. Further: potency means the concentration at half of the fitted maximal effect. In short, it runs like this: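 VM7Luc4E2, 4,000 cells/well, phenol red-free medium + 10% charcoal-stripped FBS; 24 hr plating; cpd + 0.1 nM E2 final, 22 hr 37C/5% CO2; CellTiter-Fluor 30 min, fluorescence.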

Assay [10] is described as follows: qHTS assay to identify small molecule agonists of the sonic hedgehog signaling (Shh) pathway - cell viability counter screen (AID 1259366). Further: nearly all actives have a fitted effect of over 50% in size. Further: potency means the concentration at half of the fitted maximal effect. In short, it runs like this:
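Cytotoxicity counter screen run in the same wells as the Shh reporter assay. NIH/3T3 cells carrying a Gli1 response element–driven luciferase were treated with DMSO-dissolved compounds for 24hr, and live-cell protease activity was measured with CellTiter-Fluor.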

Assay [11] is described as follows: qHTS assay to identify small molecule antagonists of the sonic hedgehog signaling (Shh) pathway - cell viability counter screen (AID 1259367). Further: nearly all actives have a fitted effect of over 55% in size. Further: potency means the concentration at half of the fitted maximal effect. The method, boiled down:
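After a 4 hr settling period, 3T3 Gli1-Luc cells were treated with DMSO-dissolved chemicals and conditioned medium, kept 24 hr at 37C in 5% CO2, and assayed for viability by CellTiter-Fluor fluorescence following 1 hr reagent incubation.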

Assay [12] is described as follows: qHTS assay to identify small molecule antagonists of the sonic hedgehog signaling (Shh) pathway (AID 1259369; calls by dose curve; further: nearly all actives have a fitted effect of over 45% in size; further: potency means the concentration at half of the fitted maximal effect). The method, boiled down:
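Conditioned medium drives Shh signalling in 3T3Gli1-Luc cells; compounds in DMSO co-applied, 24hr at 37 C, then luciferase luminescence.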

Assay [13] can be described thus: qHTS RealTime-Glo MT Cell Viability Assay in HepG2 cells - 0 hour (AID 1224889). Further: nearly all actives have a fitted effect of over 50% in size. The method, boiled down: as §3
Assay [14] in a line: qHTS assay to identify small molecule antagonists of the androgen receptor (AR) signaling pathway using the MDA cell line in the presence of 0.5 nM R1881 - cell viability counter screen (AID 1259242). Further: nearly all actives have a fitted effect of over 45% in size. Further: potency means the concentration at half of the fitted maximal effect. The method, boiled down:
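R1881 at 0.5 nM final stimulated MDA-kb2 cells during 16 hr compound treatment at 37C. Cytotoxicity read: CellTiter-Fluor fluorescence after 30 min.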

The target of assay [15] is Androgen receptor (Homo sapiens) (UniProt P10275). Kind of assay: qHTS assay to identify small molecule antagonists of the androgen receptor (AR) signaling pathway using the MDA cell line in the presence of 0.5 nM R1881 (AID 1259243). In short, it runs like this: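 We exposed MDA-kb2 cells to compounds under 0.5 nM R1881 stimulation for 16 hr at 37C and quantified MMTV-driven luciferase by luminescence.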
Androgen receptor (Homo sapiens), sequence (P10275 whole entry, looked up): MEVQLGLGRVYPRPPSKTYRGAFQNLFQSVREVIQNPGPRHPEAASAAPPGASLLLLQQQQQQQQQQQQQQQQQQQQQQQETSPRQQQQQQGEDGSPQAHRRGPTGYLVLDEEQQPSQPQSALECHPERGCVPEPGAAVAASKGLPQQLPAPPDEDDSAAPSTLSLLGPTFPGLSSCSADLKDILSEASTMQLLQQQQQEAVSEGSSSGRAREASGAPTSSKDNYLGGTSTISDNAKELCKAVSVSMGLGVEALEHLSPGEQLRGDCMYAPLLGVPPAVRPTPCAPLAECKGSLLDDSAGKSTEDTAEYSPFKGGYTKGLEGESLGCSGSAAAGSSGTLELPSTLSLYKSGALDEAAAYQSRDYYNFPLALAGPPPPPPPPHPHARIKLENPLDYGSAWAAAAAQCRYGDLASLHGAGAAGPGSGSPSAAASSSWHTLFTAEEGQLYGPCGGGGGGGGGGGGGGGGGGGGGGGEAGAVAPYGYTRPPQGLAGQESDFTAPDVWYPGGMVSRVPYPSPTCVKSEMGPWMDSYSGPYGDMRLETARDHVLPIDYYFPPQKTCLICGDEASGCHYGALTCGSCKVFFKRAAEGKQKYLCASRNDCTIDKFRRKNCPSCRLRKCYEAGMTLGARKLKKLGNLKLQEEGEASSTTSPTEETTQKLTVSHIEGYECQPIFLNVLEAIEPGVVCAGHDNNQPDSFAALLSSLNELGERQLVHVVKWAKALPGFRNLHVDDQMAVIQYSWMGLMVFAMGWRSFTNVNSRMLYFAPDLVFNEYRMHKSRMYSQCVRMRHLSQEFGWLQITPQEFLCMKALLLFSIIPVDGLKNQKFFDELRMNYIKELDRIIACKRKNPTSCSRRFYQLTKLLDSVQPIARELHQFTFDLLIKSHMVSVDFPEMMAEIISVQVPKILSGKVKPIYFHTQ

Assay [16] concerns the target Estrogen receptor (Homo sapiens) (UniProt P03372). Kind of assay: qHTS assay to identify small molecule antagonists of the estrogen receptor alpha (ER-alpha) signaling pathway using the BG1 cell line in the presence of 0.1 nM 17-beta-estradiol (AID 1259244). Further: nearly all actives have a fitted effect of over 50% in size. Further: potency means the concentration at half of the fitted maximal effect. In short, it runs like this:
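VM7Luc4E2; 4xERE-luciferase; 0.1 nM E2 final; 22 h co-incubation, 37C; ONE-Glo luminescence after 30 min at room temperature.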

The nature of assay [17]: qHTS assay to identify small molecule phospholipidosis (PLD) inducers (AID 1259344; active means well fitted curve in the direction sought with a large enough effect; an effect the other way counts as inactive or inconclusive). In short, it runs like this:
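HepG2 cells grown on collagen I take up LipidTOX Red while exposed to compound for 24 h; after fixation they are imaged at 20x and pit metrics are extracted.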

A short description of assay [18]: qHTS assay to identify small molecule HDAC inhibitors (AID 1259364).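 Further: wild-type HCT-116 cells with endogenous class I/II HDAC activity; top concentration of the series differs between compounds; nearly all actives have a fitted effect of over 45% in size.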 The method, boiled down:
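Relative class I and II HDAC activity is taken from the luminogenic signal in HCT-116 cells, with compound exposure 2 hr and reagent development 30 min at room temperature.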

Assay [19] can be described thus: qHTS assay to identify small molecule HDAC inhibitors - cell viability counter screen (AID 1259365). In short, it runs like this:
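Luminescence from CellTiter-Glo, developed 30min at room temperature, reports viability of wild-type HCT-116 cells treated 2hr with compounds at 37 C and 5% CO2 after overnight plating.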

A short description of assay [20]: qHTS assay to identify small molecule agonists of the sonic hedgehog signaling (Shh) pathway (AID 1259368; calls by dose curve;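 further: NIH/3T3-derived 3T3Gli1-Luc cells carrying a stable Gli1-driven firefly luciferase reporter; series mostly up to about 92 µM; nearly all actives have a fitted effect of over 15% in size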). The method, boiled down: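 Mouse fibroblast (NIH/3T3) reporter cells with stably integrated Gli1-Luc were treated 24 hr with compound; firefly luciferase luminescence served as the read-out.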

Estrogen receptor (Homo sapiens), sequence (P03372 whole entry, looked up): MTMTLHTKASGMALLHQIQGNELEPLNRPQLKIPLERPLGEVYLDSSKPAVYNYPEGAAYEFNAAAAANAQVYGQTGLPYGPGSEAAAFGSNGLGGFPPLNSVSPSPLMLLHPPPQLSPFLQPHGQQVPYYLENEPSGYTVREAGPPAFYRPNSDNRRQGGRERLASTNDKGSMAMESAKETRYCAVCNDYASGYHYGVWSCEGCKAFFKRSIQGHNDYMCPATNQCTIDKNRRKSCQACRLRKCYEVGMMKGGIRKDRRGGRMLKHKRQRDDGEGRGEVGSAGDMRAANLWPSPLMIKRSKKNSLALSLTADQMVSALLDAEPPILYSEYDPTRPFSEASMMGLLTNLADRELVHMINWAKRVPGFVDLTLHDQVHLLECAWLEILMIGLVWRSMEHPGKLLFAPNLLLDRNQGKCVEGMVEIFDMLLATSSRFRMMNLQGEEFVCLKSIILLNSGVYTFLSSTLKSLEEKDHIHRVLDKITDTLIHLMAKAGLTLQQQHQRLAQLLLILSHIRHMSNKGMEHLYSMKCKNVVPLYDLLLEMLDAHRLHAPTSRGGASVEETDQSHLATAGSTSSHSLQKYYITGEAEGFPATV

In the case of `c1ccc2n[nH]nc2c1`, the Potency result in assay [1], in [2], in assay [4], in assay [5], in assay [6] and in [7] was “inactive” each time. Moreover, the Potency result in assay [8], in [9], in assay [10], in assay [11] and in [12] was “inactive” each time. Moreover, the Potency in assay [3] is 9.5 µM (active) and inactive.

For the compound `CCN(CC)C(=S)SSC(=S)N(CC)CC`, the Potency entry in [1], in [13], in assay [9], in assay [14], in assay [17] and in assay [18] was “inactive” throughout. In addition, the Potency entry in assay [19] and in [20] was “inactive” each time. Also, the Potency is 8.25 µM (active) in assay [2]; “inactive and 56.2 µM (active)” in [3]; 0.141 µM (active) in assay [4]; 195 nM (active) and 100 nM (active) and 13.4 µM (active) in [5]; 13.8 µM (active) and 18.5 µM (active) in assay [6]; 56.2 µM (active) and inactive in assay [8]. Besides, the Potency was 122 nM (active) and 39.5 nM (active) and 106 nM (active) in assay [15]; 243 nM (active) and 279 nM (active) in assay [16]; 243 nM (active) and 99.2 nM (active) and 596 nM (active) in assay [10]; 433 nM (active) and 1.25 µM (active) and 2.66 µM (active) in assay [11]; 217 nM (active) and 7.9 nM (active) and 1.33 µM (active) in assay [12].

Take `CCCCC(CC)COC(=O)CC(C(=O)OCC(CC)CCCC)S(=O)(=O)O` (stereo not given): the Potency entry in [1], in assay [4], in [8], in assay [9], in assay [14] and in assay [16] was “inactive” each time. Further, the Potency entry in assay [17], in assay [18], in assay [19], in assay [11], in assay [20] and in [12] was “inactive” in each case. The Potency in [2] is 42 µM (active) and 43.6 µM (active); in assay [3], 13.8 µM (active); in assay [7] it was 19.5 µM (active).

Consider `Nc1cc(S(=O)(=O)O)cc2cc(S(=O)(=O)O)cc(O)c12`, for which the Potency result in assay [1], in [2], in [3], in assay [4], in assay [5] and in [7] was “inactive” throughout. The Potency result in [13], in [8], in assay [14], in [18], in assay [19] and in assay [10] was “inactive” in each case. Also, the Potency result in [20] and in assay [12] was “inactive” in each case. In assay [9], the Potency was 27.3 µM (active).

With `CC[C@]1(O)C[C@@H]2CN(CCc3c([nH]c4ccccc34)[C@@](C(=O)OC)(c3cc4c(cc3OC)N(C)[C@H]3[C@@](O)(C(=O)OC)[C@H](OC(C)=O)[C@]5(CC)C=CCN6CC[C@]43[C@@H]65)C2)C1`, the Potency entry in [1], in assay [2], in assay [3], in [6], in assay [7] and in assay [13] was “inactive” in each case. Besides, the Potency entry in assay [8], in assay [14], in assay [17] and in assay [19] was “inactive” in each case. Also, the Potency in assay [5] is 0.0043 µM (active); in assay [9] it was 1.88 µM (active); in assay [10] it was 11.9 µM (active); in assay [11] it was 29.8 nM (active); in assay [12] it was 37.6 nM (active).

As to `Clc1ccc2c(c1)C(N1CCNCC1)=Nc1ccccc1O2`, the Potency entry in assay [1], in assay [3], in assay [6], in [8], in assay [9] and in assay [16] was “inactive” in each case. Further, the Potency result in assay [17], in [19], in assay [11] and in [12] was “inactive” throughout. The Potency in assay [2] is 49 µM (active) and 26.8 µM (active); in assay [5], 43.6 µM (active) and 26.8 µM (active); in assay [10], 24.3 µM (active) and 13.3 µM (active).

With `CC(C)(C)c1ccc(O)c(C(C)(C)C)c1`, the Potency result in assay [1], in assay [13], in assay [9], in assay [14] and in [18] was “inactive” throughout. The Potency in assay [2] was 48.8 µM (active) and 43.6 µM (active); in assay [3] it was 43.5 µM (active); in [5], 38.7 µM (active); in assay [6], 34.5 µM (active); in assay [7], 24.4 µM (active) and 34.7 µM (active); in [8], 48.8 µM (active) and 49 µM (active).

Turning to `Cc1c(O)cccc1C(=O)N[C@@H](CSc1ccccc1)[C@H](O)CN1C[C@H]2CCCC[C@H]2C[C@H]1C(=O)NC(C)(C)C`, the Potency result in assay [1], in assay [3], in [6], in assay [7], in assay [8] and in assay [17] was “inactive” each time. Besides, the Potency entry in assay [18] is “inactive”. In addition, the Potency in assay [2] was 12 µM (active); in assay [5], 21.3 µM (active); in assay [9], 8.41 µM (active) and 15 µM (active); in assay [14] it was 59.5 µM (active) and 26.6 µM (active); in assay [15], 18.8 µM (active); in [10], 1.5 µM (active) and 1.88 µM (active). Further, the Potency in assay [11] is 2.37 µM (active) and 3.76 µM (active); in assay [12], 8.41 µM (active) and 29.8 µM (active).
